Test results: the OligoGym collection

Molecular target: AMOTL1
Assay: pooled miR-30 sensor sort-seq; sequence = guide strand
Conditions: shRNA
Further: reference of the scale not given here.

Q: For TAGACTTGACCAGACTTTCATA, which sensor-assay potency score (higher = more potent) is on record?
A: -0.788

Q: How did the sensor-assay potency score (higher = more potent) turn out when TTCTTTTTCAAACTTGTGGAGC was run?
A: -0.646

Q: Which sensor-assay potency score (higher = more potent) does the source give for TTAACTTTGTTTGCAAACCTAC here?
A: 0.352

Molecular target: AMPH
Assay: as above
Conditions: shRNA

Q: Which sensor-assay potency score (higher = more potent) does the source give for TTAACATAAAATCCAACTCGTC here?
A: -0.669

Q: Which sensor-assay potency score (higher = more potent) does the source give for TAGTCCACTAGCTTCCTGCTGC here?
A: 0.262

Q: With TAACAAAAGTGAACTCTTCAGG as the sequence, how does the sensor-assay potency score (higher = more potent) read?
A: -0.296

Q: For TTTTACTTTAGAACAATCTGTG, which sensor-assay potency score (higher = more potent) is on record?
A: 0.225

Q: With TTGTGAATAATGAAGTATCCTG as the sequence, how does the sensor-assay potency score (higher = more potent) read?
A: -0.215

Q: TAAATGAACCACCAGAAGCCGG was tested. Which sensor-assay potency score (higher = more potent) did it give?
A: -1.23

Q: With TTCTTCGAACTGTTCGTCTTTT as the sequence, how does the sensor-assay potency score (higher = more potent) read?
A: -0.66

Q: How did the sensor-assay potency score (higher = more potent) turn out when TACTTTAGAACAATCTGTGAAG was run?
A: -0.229

Q: How did the sensor-assay potency score (higher = more potent) turn out when TCTGCATACACATAGATCCAGG was run?
A: -1.05

Q: For AAACTCTTCAAACACTTTCTGT, which sensor-assay potency score (higher = more potent) is on record?
A: -0.65

Q: TTGATTGCTGCTAAATATCCTC was tested. Which sensor-assay potency score (higher = more potent) did it give?
A: -0.275

Q: With TCATAGTCCACTAGCTTCCTGC as the sequence, how does the sensor-assay potency score (higher = more potent) read?
A: -0.747

Q: For TTACTTTAGAACAATCTGTGAA, which sensor-assay potency score (higher = more potent) is on record?
A: -0.181

Q: Which sensor-assay potency score (higher = more potent) does the source give for TAACATAAAATCCAACTCGTCT here?
A: -0.296

Q: How did the sensor-assay potency score (higher = more potent) turn out when TTTTTTGCACACATGCTCCATT was run?
A: -0.524

Q: How did the sensor-assay potency score (higher = more potent) turn out when TTCTGGAACAAAGTTGTCCTCA was run?
A: -0.205

Q: Which sensor-assay potency score (higher = more potent) does the source give for TGATTTGGACTTGCTGTCGGGC here?
A: -0.73

Q: With TTTTTGATGGAAGTCTTCCCAC as the sequence, how does the sensor-assay potency score (higher = more potent) read?
A: -0.336

Q: With TTTCCTTATGAAACTTGGCTTC as the sequence, how does the sensor-assay potency score (higher = more potent) read?
A: -0.107

Q: With TAGAGATTCGACTCTCATCCTT as the sequence, how does the sensor-assay potency score (higher = more potent) read?
A: 0.077

Q: With TAATTCATCACATCTTCTGCAG as the sequence, how does the sensor-assay potency score (higher = more potent) read?
A: -0.0381

Q: With TTTACTTTAGAACAATCTGTGA as the sequence, how does the sensor-assay potency score (higher = more potent) read?
A: -0.223

Q: With TTGCTGCTAAATATCCTCGGAG as the sequence, how does the sensor-assay potency score (higher = more potent) read?
A: -0.441

Q: How did the sensor-assay potency score (higher = more potent) turn out when TTGTCTGTGAAGGTGACCGAGG was run?
A: -0.658

Molecular target: AMY2A
Assay: as above
Conditions: shRNA

Q: Which sensor-assay potency score (higher = more potent) does the source give for TTAAAGAAAATGACCAGTCATC here?
A: -0.896

Q: With TTATCCACAAAGACAAGCGCTC as the sequence, how does the sensor-assay potency score (higher = more potent) read?
A: -0.172

Q: Which sensor-assay potency score (higher = more potent) does the source give for TTAAGTAAGACATCTTCTCTCC here?
A: 0.353

Q: With TTTACCATCATTGAAATCCCAT as the sequence, how does the sensor-assay potency score (higher = more potent) read?
A: -0.145

Q: How did the sensor-assay potency score (higher = more potent) turn out when TACATTGCGGAAAATAACCATG was run?
A: -1.22

Q: TTGTACAGCCTAGCATCCCAGA was tested. Which sensor-assay potency score (higher = more potent) did it give?
A: -1.14

Molecular target: ANAPC5
Assay: as above
Conditions: shRNA

Q: Which sensor-assay potency score (higher = more potent) does the source give for TTTGACAGTGTAATATCTGGGC here?
A: 0.588

Q: TTTTGATCACATAACATCCATA was tested. Which sensor-assay potency score (higher = more potent) did it give?
A: -1.19

Q: How did the sensor-assay potency score (higher = more potent) turn out when TTTTTGATCACATAACATCCAT was run?
A: 0.00973

Q: For TGTAATACAACCGCTTTCCTAT, which sensor-assay potency score (higher = more potent) is on record?
A: -0.539

Q: For TACAGTTTAAACACTTGGCTGA, which sensor-assay potency score (higher = more potent) is on record?
A: 0.833

Q: TTGTTTTGTGAACCTCTGGTTC was tested. Which sensor-assay potency score (higher = more potent) did it give?
A: -0.673

Q: With TCACATAACATCCATAACTGGG as the sequence, how does the sensor-assay potency score (higher = more potent) read?
A: -0.755
